Experiment in all cases: protein-binding microarray (PBM); PBM: ~300 nM protein, 6 mM HEPES pH 7.8, 80 mM KCl, 0.5 mM EDTA, 0.5 mM EGTA, 6% glycerol, 35 ng/ul poly-dIdC, 1% milk, 1 h, room temperature; Ap Aiptasia and Nv Nematostella (sea anemones) / Co Capsaspora / Aq Amphimedon (sponge) / Dm Drosophila / Hu human; RHD is the Rel homology domain; high values mean tight binding
What all share (settings): dsDNA, one strand shown

One assay has as its target T1, GST-Ap-NF-kB RHD (Exaiptasia pallida (Aiptasia), UniProt A0A913YAJ5 2-422).
T1 sequence: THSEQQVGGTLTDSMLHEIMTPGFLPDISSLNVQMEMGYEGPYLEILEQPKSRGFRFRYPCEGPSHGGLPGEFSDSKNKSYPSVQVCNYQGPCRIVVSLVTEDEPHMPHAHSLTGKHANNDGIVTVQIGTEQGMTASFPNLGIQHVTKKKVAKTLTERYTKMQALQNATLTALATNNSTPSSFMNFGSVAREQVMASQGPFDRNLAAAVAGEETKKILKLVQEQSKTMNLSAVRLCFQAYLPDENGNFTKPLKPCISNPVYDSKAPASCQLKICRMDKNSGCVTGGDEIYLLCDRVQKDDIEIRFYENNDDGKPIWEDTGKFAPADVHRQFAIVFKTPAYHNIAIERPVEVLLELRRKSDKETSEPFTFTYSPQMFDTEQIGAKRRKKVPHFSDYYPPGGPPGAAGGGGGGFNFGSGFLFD

Assay [1] has as its target T2, GST-Nv-NF-kB (Cys allele) (Nematostella vectensis, UniProt E5G601 2-411).
T2 sequence: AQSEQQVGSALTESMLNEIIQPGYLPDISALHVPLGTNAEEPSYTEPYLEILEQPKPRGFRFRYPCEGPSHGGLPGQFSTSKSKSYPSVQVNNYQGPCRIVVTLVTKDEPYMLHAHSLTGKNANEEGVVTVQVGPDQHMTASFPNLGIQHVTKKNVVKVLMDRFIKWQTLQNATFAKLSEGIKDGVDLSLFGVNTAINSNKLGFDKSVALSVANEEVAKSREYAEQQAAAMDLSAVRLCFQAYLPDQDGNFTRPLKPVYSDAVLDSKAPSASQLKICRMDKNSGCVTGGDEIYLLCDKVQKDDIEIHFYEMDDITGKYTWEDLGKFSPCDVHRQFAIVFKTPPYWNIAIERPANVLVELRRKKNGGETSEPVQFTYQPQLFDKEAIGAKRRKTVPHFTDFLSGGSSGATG

A further assay concerns the target T3, GST-Co-NF-kB (Capsaspora owczarzaki, UniProt F1ARL5 200-546).
T3 sequence: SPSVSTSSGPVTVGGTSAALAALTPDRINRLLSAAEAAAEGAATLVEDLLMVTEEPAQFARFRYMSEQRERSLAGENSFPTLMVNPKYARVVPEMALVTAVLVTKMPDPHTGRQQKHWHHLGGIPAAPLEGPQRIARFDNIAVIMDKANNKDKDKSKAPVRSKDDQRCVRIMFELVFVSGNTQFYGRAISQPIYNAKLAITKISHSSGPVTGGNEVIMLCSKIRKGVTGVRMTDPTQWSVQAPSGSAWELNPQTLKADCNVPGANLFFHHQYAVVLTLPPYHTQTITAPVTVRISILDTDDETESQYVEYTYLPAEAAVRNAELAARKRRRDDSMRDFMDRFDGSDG

Another assay has as its target T4, GST-Dm-Relish (Drosophila melanogaster, UniProt Q94527 99-473).
T4 sequence: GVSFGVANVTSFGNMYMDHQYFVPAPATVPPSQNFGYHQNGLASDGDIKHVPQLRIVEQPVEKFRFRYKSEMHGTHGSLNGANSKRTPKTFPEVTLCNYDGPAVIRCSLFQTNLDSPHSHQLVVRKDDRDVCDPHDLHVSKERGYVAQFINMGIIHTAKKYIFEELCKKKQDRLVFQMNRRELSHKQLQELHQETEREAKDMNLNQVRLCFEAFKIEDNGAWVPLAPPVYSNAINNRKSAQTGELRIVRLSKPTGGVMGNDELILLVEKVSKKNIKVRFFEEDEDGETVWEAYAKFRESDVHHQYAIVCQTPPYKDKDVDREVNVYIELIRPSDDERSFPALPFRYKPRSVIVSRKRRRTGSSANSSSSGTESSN

Another assay addresses T5, GST-Aq-NF-kB (Amphimedon queenslandica, UniProt A9Y5G7 2-389).
T5 sequence: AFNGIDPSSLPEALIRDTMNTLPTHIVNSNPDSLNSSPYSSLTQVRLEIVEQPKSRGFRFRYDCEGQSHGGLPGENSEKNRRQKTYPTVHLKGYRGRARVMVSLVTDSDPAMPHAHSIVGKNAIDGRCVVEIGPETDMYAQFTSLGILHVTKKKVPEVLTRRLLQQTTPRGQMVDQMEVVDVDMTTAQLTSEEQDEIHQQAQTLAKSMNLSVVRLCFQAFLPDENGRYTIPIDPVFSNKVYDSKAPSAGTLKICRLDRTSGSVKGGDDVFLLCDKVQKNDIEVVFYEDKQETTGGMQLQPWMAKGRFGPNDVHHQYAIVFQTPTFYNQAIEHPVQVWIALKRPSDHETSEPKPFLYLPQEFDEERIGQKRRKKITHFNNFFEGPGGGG

A further assay concerns the target GST-Hu-p50 (Homo sapiens, UniProt P19838 7-356).
Assay [2] deals with T6, GST-Nv-NF-kB (Ser allele) (Nematostella vectensis, UniProt A7UNT2 2-411).
T6 sequence: T2 sequence with Q21R, C66S, S207N, E215Q, V217A, E225K, A268E, D399E

Residue numbers refer to the chain shown, from its start.

Sequence of GST-Hu-p50 (P19838 7-356): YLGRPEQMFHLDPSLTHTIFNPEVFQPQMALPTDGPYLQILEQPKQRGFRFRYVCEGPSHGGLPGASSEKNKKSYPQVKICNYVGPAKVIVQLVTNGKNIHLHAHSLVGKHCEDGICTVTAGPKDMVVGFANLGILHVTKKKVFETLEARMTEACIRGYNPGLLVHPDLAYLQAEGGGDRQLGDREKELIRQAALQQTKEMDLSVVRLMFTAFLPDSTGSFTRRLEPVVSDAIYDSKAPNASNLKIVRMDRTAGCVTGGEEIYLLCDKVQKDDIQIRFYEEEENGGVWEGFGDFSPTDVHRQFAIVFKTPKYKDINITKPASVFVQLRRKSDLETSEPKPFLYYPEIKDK

Consider “CCGATTAACATCAGGGGGGTTACTGATGTTAATCGGGTCTTGATTCGCTTGACGCTGCTG”, for which the binding signal in the assay with GST-Ap-NF-kB RHD amounted to 7.07 z-score; in assay [1] it was 4.42 z-score; with GST-Co-NF-kB, 4.24 z-score; with GST-Dm-Relish, 8 z-score; with GST-Aq-NF-kB it was 5.46 z-score; with GST-Hu-p50, 5.29 z-score.
“CCGATTAACATCAGGGGGTTCACTGATGTTAATCGGGTCTTGATTCGCTTGACGCTGCTG”: the binding signal stood at 5.94 z-score with GST-Ap-NF-kB RHD; 4.09 z-score in assay [1]; 2.91 z-score in the assay with GST-Co-NF-kB; 10.4 z-score with GST-Dm-Relish; 5.84 z-score with GST-Aq-NF-kB; 5.34 z-score with GST-Hu-p50.
On to “CCGATTAACATCAGGACTGCCCCTGATGTTAATCGGGTCTTGATTCGCTTGACGCTGCTG”, for which the binding signal with GST-Ap-NF-kB RHD was 3.49 z-score; in assay [1], 4.13 z-score; in the assay with GST-Dm-Relish it was 3.18 z-score; with GST-Aq-NF-kB, 7.05 z-score; in the assay with GST-Hu-p50, 4.09 z-score.
“CCGATTAACATCAAAGAGTCCCCTGATGTTAATCGGGTCTTGATTCGCTTGACGCTGCTG”: the binding signal in the assay with GST-Ap-NF-kB RHD came to 6.56 z-score; in assay [1], 6.17 z-score; with GST-Co-NF-kB, 3.49 z-score; with GST-Dm-Relish, 6.3 z-score; with GST-Aq-NF-kB, 5.8 z-score; with GST-Hu-p50 it was 5.88 z-score.
On to “CCGATTAACATCAGGCGAACCCCTGATGTTAATCGGGTCTTGATTCGCTTGACGCTGCTG”, for which the binding signal with GST-Ap-NF-kB RHD came to 1.57 z-score; in assay [1], 1.1 z-score; with GST-Dm-Relish it was 1.37 z-score; in the assay with GST-Aq-NF-kB it was 2.96 z-score; with GST-Hu-p50 it was 1.53 z-score.
In the same order, the values of “CCGATTAACATCAGGGCCTTTTGTGATGTTAATCGGGTCTTGATTCGCTTGACGCTGCTG” are 1.85 z-score, 1.14 z-score, 5.05 z-score, 2.46 z-score and 2.05 z-score.
“CCGATTAACATCACACTCCCCCCTGATGTTAATCGGGTCTTGATTCGCTTGACGCTGCTG”: the binding signal turned out to be 5.44 z-score with GST-Ap-NF-kB RHD; 4.08 z-score in assay [1]; 6.07 z-score in the assay with GST-Co-NF-kB; 3.37 z-score in the assay with GST-Dm-Relish; 3.93 z-score in the assay with GST-Aq-NF-kB; 5.38 z-score with GST-Hu-p50.
Consider “CCGATTAACATCAGGAAGATCCCTGATGTTAATCGGGTCTTGATTCGCTTGACGCTGCTG”, for which the binding signal was determined as 3.43 z-score in the assay with GST-Ap-NF-kB RHD; 1.84 z-score in assay [1]; 2.71 z-score with GST-Dm-Relish; 5.44 z-score with GST-Aq-NF-kB; 1.57 z-score with GST-Hu-p50.
With “CCGATTAACATCACCCTCGAGGGTGATGTTAATCGGGTCTTGATTCGCTTGACGCTGCTG”, the binding signal stood at 1.01 z-score with GST-Ap-NF-kB RHD; 1.78 z-score in assay [2]; 1.1 z-score in the assay with GST-Co-NF-kB; 1.08 z-score in the assay with GST-Dm-Relish; 1.65 z-score in the assay with GST-Aq-NF-kB; 2.34 z-score with GST-Hu-p50.
Consider “CCGATTAACATCACCCGGGTAAATGATGTTAATCGGGTCTTGATTCGCTTGACGCTGCTG”, for which the binding signal in the assay with GST-Ap-NF-kB RHD turned out to be 1.42 z-score; in assay [2], 1.15 z-score; with GST-Co-NF-kB, 2.41 z-score; with GST-Aq-NF-kB, 1.02 z-score; with GST-Hu-p50 it was 1.11 z-score.
With “CCGATTAACATCAAGGGAATTCCTGATGTTAATCGGGTCTTGATTCGCTTGACGCTGCTG”, the binding signal in the assay with GST-Ap-NF-kB RHD amounted to 7.9 z-score; in assay [1], 8.71 z-score; with GST-Co-NF-kB, 3.76 z-score; with GST-Dm-Relish it was 7.95 z-score; in the assay with GST-Aq-NF-kB, 8.11 z-score; with GST-Hu-p50 it was 5.3 z-score.
As for “CCGATTAACATCAGGAAAGGCCCTGATGTTAATCGGGTCTTGATTCGCTTGACGCTGCTG”, the binding signal with GST-Ap-NF-kB RHD stood at 2.38 z-score; in assay [1], 2.62 z-score; with GST-Dm-Relish it was 5.48 z-score; with GST-Aq-NF-kB it was 5.31 z-score; in the assay with GST-Hu-p50, 2.61 z-score.
For the sequence “CCGATTAACATCAGAAAAACACCTGATGTTAATCGGGTCTTGATTCGCTTGACGCTGCTG”, the binding signal in the assay with GST-Ap-NF-kB RHD turned out to be 2.56 z-score; in assay [1], 3.55 z-score; with GST-Dm-Relish, 3.66 z-score; with GST-Aq-NF-kB it was 3.91 z-score; with GST-Hu-p50, 5.37 z-score.
In the same order, the values of “CCGATTAACATCAGGGAGTGCCCTGATGTTAATCGGGTCTTGATTCGCTTGACGCTGCTG” are 2.83 z-score, 2.18 z-score, 3.85 z-score, 5.66 z-score and 1.98 z-score.
Take “CCGATTAACATCACGCATCCCCCTGATGTTAATCGGGTCTTGATTCGCTTGACGCTGCTG”: the binding signal with GST-Ap-NF-kB RHD was 6.1 z-score; in assay [1], 4.9 z-score; with GST-Co-NF-kB, 4.65 z-score; in the assay with GST-Dm-Relish it was 3.44 z-score; with GST-Aq-NF-kB it was 4.33 z-score; with GST-Hu-p50, 5.14 z-score.
For the sequence “CCGATTAACATCAGGACCTTCCCTGATGTTAATCGGGTCTTGATTCGCTTGACGCTGCTG”, the binding signal with GST-Ap-NF-kB RHD amounted to 2.74 z-score; in assay [1], 2.66 z-score; with GST-Dm-Relish it was 1.9 z-score; with GST-Aq-NF-kB, 5.89 z-score; with GST-Hu-p50, 1.95 z-score.
For the sequence “CCGATTAACATCAGATAAACCCCTGATGTTAATCGGGTCTTGATTCGCTTGACGCTGCTG”, the binding signal in the assay with GST-Ap-NF-kB RHD amounted to 4.36 z-score; in assay [1] it was 4.29 z-score; with GST-Dm-Relish, 5.22 z-score; with GST-Aq-NF-kB, 4.77 z-score; with GST-Hu-p50 it was 4.53 z-score.
Regarding “CCGATTAACATCAGAAGACCCCCTGATGTTAATCGGGTCTTGATTCGCTTGACGCTGCTG”, the binding signal with GST-Ap-NF-kB RHD turned out to be 5.66 z-score; in assay [1], 3.66 z-score; with GST-Co-NF-kB, 1.79 z-score; with GST-Dm-Relish it was 4.9 z-score; with GST-Aq-NF-kB, 4.82 z-score; with GST-Hu-p50, 4.45 z-score.

The values are drawn from publication PMC5700166.
